For 3 molecules, outcome and AC50 results are on record in PubChem BioAssay (EPA / NIEHS).

The nature of experiment [1]: ACEA_ER_80hr: ACEA Biosciences xCELLigence Real-Time Cell Analysis on Estrogen Receptor Agonism for Proliferation (AID 2282667; active means hit-call score of the fitted dose curve at least 0.9, where 1 is the maximum). The note with it: T47D proliferation, impedance (xCELLigence), 80 h. The method in brief:
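Impedance readout (RT-CES) of T47D proliferation at 80 h post-dose; gain of signal vs DMSO baseline. Compounds: 8 conc, 1:4 serial, top 100 uM final, ≤0.5% DMSO; biological duplicate.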

Experiment [2] is described as follows: ATG_CRE_CIS: Attagene CIS-FACTORIAL HepG2 Assay for human cAMP Responsive Element (CRE) binding protein 3 (AID 2282926). The note with it: HepG2 CRE cis-reporter, Attagene multiplexed mRNA; actives raise or lower the signal. Put shortly:
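Endogenous CRE-binding activity in HepG2 is reported through a cis-regulated transfected reporter. Following a day of exposure, mRNA levels are determined by reverse transcription PCR and fluorescent fragment analysis; fits run in both directions versus DMSO.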

For experiment [3], the target named is CCAAT/enhancer-binding protein beta (Homo sapiens) (UniProt P17676). The experiment is described as follows: ATG_C_EBP_CIS: Attagene CIS-FACTORIAL HepG2 Assay for human CCAAT/Enhancer Binding Protein (C/EBP) beta (AID 2282927). The conditions noted are these: HepG2 Attagene cis-factorial transcription factor reporter; actives raise or lower the signal. Put shortly: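 Changes in reporter mRNA, rather than exogenous chimeric receptor activity, reflect native C/EBP signalling in transfected HepG2 cells dosed for 24 h; transcripts are detected by RT-PCR and capillary electrophoresis.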

Experiment [4] is described as follows: ATG_CMV_CIS: Attagene CIS-FACTORIAL HepG2 Assay for human CMV (Internal Marker) (AID 2282928).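 Further: endpoint acts as a background internal control marker rather than a target.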 The note with it: HepG2 CMV promoter reporter, transcription factor profiling; actives raise or lower the signal. The method in brief:
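After transient transfection of HepG2 with reporter transcription units driven by cis-regulatory promoters, cells receive test chemical for 24 h. Labeled reporter amplicons, digested with HpaI, are sized and quantified by capillary electrophoresis against DMSO.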

Experiment [5] in a line: ATG_DR4_LXR_CIS: Attagene CIS-FACTORIAL HepG2 Assay for human Liver X Receptor (LXR), DR4 submotif (AID 2282929). The conditions noted are these: HepG2 Attagene DR4 cis-reporter, mRNA transcription; actives raise or lower the signal. The method in brief:
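The endpoint is DR4-element-driven reporter transcripts after 24 h chemical exposure of transfected HepG2 cells. These were measured via RT-PCR and capillary electrophoresis, and gain or loss of signal was fitted relative to DMSO controls.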

Experiment [6] addresses Aryl hydrocarbon receptor (Homo sapiens) (UniProt P35869). The experiment is described as follows: ATG_Ahr_CIS: Attagene CIS-FACTORIAL HepG2 Assay for human Aryl Hydrocarbon Receptor (Ahr) (AID 2282930). The note with it: HepG2 AhR cis-factorial reporter transcription; actives raise or lower the signal. The method in brief: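 HepG2, transient MRTU (cis) transfection, 24 h exposure. RNA → cDNA → PCR → 6-FAM primer extension → HpaI 2 h 37 C → CE. Fit: bidirectional, DMSO baseline.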

Experiment [7] can be described thus: ATG_AP_1_CIS: Attagene CIS-FACTORIAL HepG2 Assay for human Activator Protein 1 (AP-1) (AID 2282931). The conditions noted are these: HepG2 Attagene cis-factorial AP-1 reporter mRNA; actives raise or lower the signal. Put shortly:
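Readout is reporter transcript level from endogenous transcription factor activity, quantified by RT-PCR with fluorescent primer extension and capillary electrophoresis. Transiently transfected HepG2 cells, 24 h exposure. Curves fitted both directions versus DMSO.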

Experiment [8] is described as follows: ATG_AP_2_CIS: Attagene CIS-FACTORIAL HepG2 Assay for human Activator Protein 2 (AP-2) (AID 2282932). The conditions noted are these: HepG2 AP-2 cis-reporter, Attagene transcription factor profiling; actives raise or lower the signal. Put shortly:
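Step one: transient transfection of HepG2 with reporter transcription units. Step two: 24 h chemical exposure. Step three: RNA extraction, RT-PCR, labelled fragment analysis by capillary electrophoresis; DMSO serves as baseline.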

Experiment [9] can be described thus: ATG_BRE_CIS: Attagene CIS-FACTORIAL HepG2 Assay for human Bone Morphogenetic Protein (BMP) Response Element (BRE) (AID 2282933). The note with it: HepG2 BMP response element reporter, Attagene transcription factor profiling; actives raise or lower the signal. The method in brief:
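HepG2 cells transiently transfected with multiplexed cis-element reporter units were dosed with chemical for 24 h. Reporter mRNA was measured by RT-PCR with fluorescent labelling, HpaI digestion and capillary electrophoresis; bidirectional fitting relative to DMSO.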

Experiment [10] addresses Retinoic acid receptor alpha (Homo sapiens) (UniProt P10276). Description: ATG_DR5_RAR_CIS: Attagene CIS-FACTORIAL HepG2 Assay for human Retinoic Acid Receptor Alpha (RARE), DR5 submotif (AID 2282934).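 On AC50: reporter responds to endogenous RAR alpha beta and gamma in HepG2 not RARA alone.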 The note with it: HepG2 Attagene cis-factorial RARE DR5 reporter, mRNA; actives raise or lower the signal. Put shortly:
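HepG2, transient cis-reporter transfection, 24 h exposure. mRNA readout: RT-PCR, FAM label, HpaI cut, capillary electrophoresis. DMSO baseline, gain/loss fitting.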

For experiment [11], the target named is Transcription factor E2F1 (Homo sapiens) (UniProt Q01094). Description: ATG_E2F_CIS: Attagene CIS-FACTORIAL HepG2 Assay for human E2F Transcription Factor 1 (AID 2282935). The note with it: HepG2 Attagene cis-reporter, E2F reporter RNA transcripts; actives raise or lower the signal. The method in brief:
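Total RNA from 24 h-treated, reporter-transfected HepG2 cells undergoes DNase I treatment, oligo(dT) reverse transcription, PCR and 6-FAM primer extension before capillary electrophoresis.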

Experiment [12] can be described thus: ATG_E_Box_CIS: Attagene CIS-FACTORIAL HepG2 Assay for human Enhancer Box (E-box) (AID 2282936). The conditions noted are these: HepG2 E-box cis-reporter transcription, actives raise or lower the signal. Put shortly: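 DMSO served as negative control and baseline for bidirectional fitting. Human hepatoma HepG2 cells, transiently transfected with cis-reporter constructs, were dosed 24 h; reporter mRNA read by RT-PCR and capillary electrophoresis.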

A short description of experiment [13]: ATG_M_61_CIS: Attagene CIS-FACTORIAL HepG2 Assay for M61 Transcription Factor (Internal Marker) (AID 2282937). The conditions noted are these: HepG2 Attagene CIS-FACTORIAL M61 internal marker reporter; actives raise or lower the signal. Put shortly: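 Readout is reporter mRNA by RT-PCR, fluorescent primer extension and capillary electrophoresis, with gain or loss fitted relative to DMSO. Transfected HepG2 cells carrying endogenous-TF-driven cis reporters were exposed to chemicals for 24 hours.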

Experiment [14] can be described thus: ATG_EGR_CIS: Attagene CIS-FACTORIAL HepG2 Assay for human Early Growth Response 1 (EGR1) (AID 2282938). The conditions noted are these: HepG2 Attagene CIS-FACTORIAL EGR reporter mRNA; actives raise or lower the signal. Put shortly:
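After 24 h compound exposure, RNA from reporter-transfected HepG2 cells was reverse-transcribed, PCR-amplified, fluorescently labelled and resolved by capillary electrophoresis. EGR1 reporter transcript changes, up or down, were fitted against DMSO, reflecting endogenous transcription-factor activity.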

The nature of experiment [15]: ATG_M_19_CIS: Attagene CIS-FACTORIAL HepG2 Assay for M19 Transcription Factor (Internal Marker) (AID 2282939). The conditions noted are these: HepG2 Attagene CIS-FACTORIAL M19 internal marker reporter; actives raise or lower the signal. Put shortly:
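HepG2 cells transiently transfected with cis-regulated multiple reporter transcription units were dosed for 24 h; reporter mRNA was quantified by RT-PCR, 6-FAM primer-extension labelling, HpaI digestion and capillary electrophoresis, with bidirectional fitting against DMSO baseline.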

The nature of experiment [16]: ATG_ERE_CIS: Attagene CIS-FACTORIAL HepG2 Assay for Estrogen Response Element (ERE) (AID 2282940). The conditions noted are these: HepG2 ERE cis-reporter, Attagene RNA transcript; actives raise or lower the signal. Put shortly: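 HepG2 cells transiently transfected with cis-promoter-driven multiplexed reporter transcription units report endogenous TF activity. After 24 h compound exposure, reporter mRNA is quantified by RT-PCR with capillary electrophoresis fluorescence; bidirectional fitting versus DMSO baseline.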

Experiment [17] can be described thus: ATG_Ets_CIS: Attagene CIS-FACTORIAL HepG2 Assay for human Erythroblast Transformation Specific (ETS) (AID 2282941). The note with it: HepG2 ETS cis-reporter transcription, actives raise or lower the signal. Put shortly: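 Human HepG2 hepatoma cells were transiently transfected with promoter-driven reporter constructs and treated for 24 hours. Reporter transcripts were quantified by RT-PCR with fluorescent primer extension; bidirectional curve fitting used DMSO as reference.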

Experiment [18] concerns the target Hepatocyte nuclear factor 3-beta (Homo sapiens) (UniProt Q9Y261). The experiment is described as follows: ATG_FoxA2_CIS: Attagene CIS-FACTORIAL HepG2 Assay for human Forkhead box A2 (FOXA2) (AID 2282942). The conditions noted are these: HepG2 cis-reporter transcription factor activity, 24 h; actives raise or lower the signal. Put shortly: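 Endogenous transcription factor activity is captured via cis-element-driven reporter transcripts in transfected HepG2. Total RNA taken at 24 h post-dosing; labelled RT-PCR products resolved by capillary electrophoresis. Gain or loss fitted versus DMSO.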

Experiment [19] is described as follows: ATG_FoxO_CIS: Attagene CIS-FACTORIAL HepG2 Assay for human Forkhead box O (FoxO) (AID 2282943). The conditions noted are these: HepG2 Attagene cis-reporter, FoxO element, mRNA; actives raise or lower the signal. The method in brief:
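Human hepatoma HepG2 cells carry transiently introduced reporter transcription units controlled by cis promoter elements. Chemical treatment lasted 24 h, and mRNA signal was compared with DMSO.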

The nature of experiment [20]: ATG_GATA_CIS: Attagene CIS-FACTORIAL HepG2 Assay for human GATA Binding Protein (AID 2282944). The conditions noted are these: HepG2 GATA cis-element reporter, Attagene multiplex mRNA; actives raise or lower the signal. Put shortly: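 HepG2 cells transiently transfected with multiplexed cis-element reporter units reflecting endogenous transcription factor activity; reporter mRNA measured after 24 h dosing by RT-PCR, 6-FAM labeling, HpaI digestion and capillary electrophoresis. Bidirectional fitting versus DMSO baseline.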

Inconclusive results are not listed. Activity calls are given as the source filed them. How the source made its calls, unless noted: active means hit-call score of the fitted dose curve at least 0.9, where 1 is the maximum; inactive means score below 0.9.

CCAAT/enhancer-binding protein beta (Homo sapiens), sequence (P17676 whole entry, looked up): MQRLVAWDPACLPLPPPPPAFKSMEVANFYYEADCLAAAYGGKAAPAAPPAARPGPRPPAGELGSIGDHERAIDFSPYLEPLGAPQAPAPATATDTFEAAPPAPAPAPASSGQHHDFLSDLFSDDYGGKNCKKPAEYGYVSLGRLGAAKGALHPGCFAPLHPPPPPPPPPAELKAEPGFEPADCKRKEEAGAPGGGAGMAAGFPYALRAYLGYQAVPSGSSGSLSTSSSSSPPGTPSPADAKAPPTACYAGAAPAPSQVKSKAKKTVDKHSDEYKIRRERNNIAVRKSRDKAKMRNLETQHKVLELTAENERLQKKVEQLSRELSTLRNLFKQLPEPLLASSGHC
Retinoic acid receptor alpha (Homo sapiens), sequence (P10276 whole entry, looked up): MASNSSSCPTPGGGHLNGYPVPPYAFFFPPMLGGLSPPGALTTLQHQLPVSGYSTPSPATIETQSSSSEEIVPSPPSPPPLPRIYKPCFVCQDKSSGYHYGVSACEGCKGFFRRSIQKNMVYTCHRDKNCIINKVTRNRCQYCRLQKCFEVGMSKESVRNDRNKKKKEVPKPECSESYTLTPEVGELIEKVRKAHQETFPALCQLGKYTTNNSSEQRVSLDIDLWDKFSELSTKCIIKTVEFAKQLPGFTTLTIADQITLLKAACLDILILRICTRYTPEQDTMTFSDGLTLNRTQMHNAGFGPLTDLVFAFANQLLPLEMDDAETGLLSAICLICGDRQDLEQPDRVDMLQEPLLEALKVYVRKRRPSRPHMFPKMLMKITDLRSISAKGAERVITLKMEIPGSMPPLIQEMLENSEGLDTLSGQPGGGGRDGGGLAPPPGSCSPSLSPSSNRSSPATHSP
Transcription factor E2F1 (Homo sapiens), sequence (Q01094 whole entry, looked up): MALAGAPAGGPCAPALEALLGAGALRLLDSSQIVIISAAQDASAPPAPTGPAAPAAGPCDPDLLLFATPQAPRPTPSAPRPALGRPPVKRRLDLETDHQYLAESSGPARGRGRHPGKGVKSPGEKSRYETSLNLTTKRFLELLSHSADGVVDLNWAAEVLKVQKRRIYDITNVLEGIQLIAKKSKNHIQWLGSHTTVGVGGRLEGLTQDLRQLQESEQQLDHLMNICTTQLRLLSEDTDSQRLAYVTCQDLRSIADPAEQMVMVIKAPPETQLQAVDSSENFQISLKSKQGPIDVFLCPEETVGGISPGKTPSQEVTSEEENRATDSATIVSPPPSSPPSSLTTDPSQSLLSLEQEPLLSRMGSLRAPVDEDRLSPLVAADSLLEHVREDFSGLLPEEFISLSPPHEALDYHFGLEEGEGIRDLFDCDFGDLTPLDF
Hepatocyte nuclear factor 3-beta (Homo sapiens), sequence (Q9Y261 whole entry, looked up): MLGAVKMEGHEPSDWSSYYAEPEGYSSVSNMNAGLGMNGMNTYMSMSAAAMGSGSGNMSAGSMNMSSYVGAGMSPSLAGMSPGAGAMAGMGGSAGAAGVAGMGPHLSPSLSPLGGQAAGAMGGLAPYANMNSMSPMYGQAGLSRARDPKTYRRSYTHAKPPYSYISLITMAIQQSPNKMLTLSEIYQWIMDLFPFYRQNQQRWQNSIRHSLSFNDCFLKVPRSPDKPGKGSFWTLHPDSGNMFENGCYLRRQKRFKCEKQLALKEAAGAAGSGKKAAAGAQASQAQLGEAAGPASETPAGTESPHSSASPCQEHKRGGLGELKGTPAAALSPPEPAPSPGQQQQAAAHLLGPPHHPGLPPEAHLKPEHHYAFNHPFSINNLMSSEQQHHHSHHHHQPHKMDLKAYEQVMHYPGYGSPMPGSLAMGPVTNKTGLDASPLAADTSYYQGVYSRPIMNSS
Aryl hydrocarbon receptor (Homo sapiens), sequence (P35869 whole entry, looked up): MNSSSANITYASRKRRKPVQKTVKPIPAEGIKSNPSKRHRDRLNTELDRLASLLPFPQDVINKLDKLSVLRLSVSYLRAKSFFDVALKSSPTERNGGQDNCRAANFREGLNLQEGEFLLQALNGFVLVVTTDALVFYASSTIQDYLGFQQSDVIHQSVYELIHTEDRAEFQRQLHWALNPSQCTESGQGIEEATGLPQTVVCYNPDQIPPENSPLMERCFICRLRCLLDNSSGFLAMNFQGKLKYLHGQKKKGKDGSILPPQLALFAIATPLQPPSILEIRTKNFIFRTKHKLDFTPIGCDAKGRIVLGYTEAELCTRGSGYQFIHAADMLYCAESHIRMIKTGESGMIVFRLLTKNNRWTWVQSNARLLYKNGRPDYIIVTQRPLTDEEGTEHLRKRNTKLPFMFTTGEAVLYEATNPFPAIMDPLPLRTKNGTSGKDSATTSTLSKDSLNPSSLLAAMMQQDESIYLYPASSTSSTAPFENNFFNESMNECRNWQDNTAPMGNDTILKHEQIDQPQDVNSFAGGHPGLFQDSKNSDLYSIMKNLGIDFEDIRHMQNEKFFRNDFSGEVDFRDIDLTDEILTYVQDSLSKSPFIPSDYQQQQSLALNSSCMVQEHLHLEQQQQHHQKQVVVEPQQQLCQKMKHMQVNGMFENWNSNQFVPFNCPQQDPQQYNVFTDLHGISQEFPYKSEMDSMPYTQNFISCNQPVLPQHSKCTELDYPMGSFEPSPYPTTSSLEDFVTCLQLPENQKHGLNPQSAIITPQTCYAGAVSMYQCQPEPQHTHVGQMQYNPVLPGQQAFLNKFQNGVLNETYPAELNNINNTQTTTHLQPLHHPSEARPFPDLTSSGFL

As to `O=C(O)C(F)(F)C(F)(F)C(F)(F)OC(F)(C(F)(F)F)C(F)(F)F`, the result in experiment [1], in experiment [2], in [3], in experiment [4], in experiment [6] and in experiment [7] was inactive. Also, the molecule was called inactive in experiment [8], in experiment [9], in experiment [10], in [11], in experiment [12] and in [13]. Besides, the molecule was called inactive in experiment [14], in [15], in experiment [16], in [17], in experiment [18] and in [19]. Moreover, in experiment [20], the molecule was classed as inactive. For the same molecule, the concentration at half-maximal activity (AC50) in experiment [5] was 238 µM (active).
As to `COC(=O)c1ccc(C=O)cc1`, the call in experiment [1], in experiment [2], in experiment [3], in experiment [4], in experiment [5] and in [7] was inactive. In addition, the molecule was classed as inactive in experiment [8], in experiment [9], in experiment [10], in experiment [11], in experiment [12] and in experiment [13]. Also, the molecule was called inactive in experiment [14], in experiment [15], in experiment [16], in experiment [17], in experiment [18] and in experiment [19]. In addition, the call in experiment [20] was inactive. Moreover, the AC50 in [6] is 105 µM (active).
Take `OCCCC(F)(F)C(F)(F)C(F)(F)C(F)(F)C(F)(F)C(F)(F)C(F)(F)C(F)(F)F`: the AC50 in [1] is 21 µM (active); in [9], 64.3 µM (active); in experiment [10], 22 µM (active). Also, the outcome in [2], in [3], in experiment [4], in experiment [5], in experiment [6] and in experiment [7] was inactive. In addition, the outcome in experiment [8], in experiment [11], in [12], in [13], in experiment [14] and in experiment [15] was inactive. In addition, the result in experiment [16], in experiment [17], in experiment [18], in experiment [19] and in experiment [20] was inactive.

By AC50 is commonly meant the concentration at which the activity in the assay is half-maximal.
